In the library only some 21% were active in any assay of this set; here they are far more common.
Pf growth 48h – Primary qHTS for delayed death inhibitors of the malarial parasite plastid, 48 hour incubation; hit rate 5.9% among 310,000; Potency, µM (highest dose often 28.7 µM), hits mostly inhibitors; P. falciparum luciferase growth in erythrocytes, 48 h
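Cell-based growth assay: transgenic P. falciparum expressing firefly luciferase, cultured in red cells within RPMI 1640 containing 0.5% w/v Albumax, 24 mM bicarbonate and gentamycin. A drop in luciferase activity indicates inhibition.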
Shiga inhibitor – A qHTS for Small Molecule Inhibitors of Shiga Toxin | AID 2315, 2010 | Vero cells, Shiga toxin protein synthesis inhibition reporter | inhibition, % at 38.7 µM | hit rate 9.2% among 290,000; in the data active means inhibition mostly above about 28%, no sharp cut-off; inactive means mostly below about 43%
NS1 function inh – qHTS Assay for Inhibitors of Influenza NS1 Protein Function; Potency, µM (series often up to 46.1 µM); hit rate 0.4% among 270,000; calls by dose curve; further: actives are rising curves; nearly all actives have a fitted effect of over 50% in size
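Compounds were scored for reversing the slow growth caused by influenza A NS1 in S. cerevisiae, measured by optical density at 600 nm. Assay medium contained 2% galactose at pH 6.0; NS1-free yeast of the same strain were the positive control.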
CHX counter – Cycloheximide Counterscreen for Small Molecule Inhibitors of Shiga Toxin; cell reporter, cycloheximide protein synthesis inhibition counterscreen; max response, %; hit rate 12% among 300,000; AID 2314, 2010; in the data active means max response mostly above about 13%, no sharp cut-off; inactive means mostly below about 14%; further: read at 38.3 µM for the half of the compounds with a filed dose
Sm TGR inh – qHTS Assay for the Inhibitors of Schistosoma Mansoni Peroxiredoxins | purified TGR, DTNB reduction, TNB absorbance 405 nm | hit rate 3% among 360,000 | Potency, µM (doses to about 114 µM), hits mostly inhibitors | AID 485364, 2010 | Schistosoma mansoni thioredoxin glutathione reductase (TGR), Q962Y6; further: nearly all actives have a fitted effect of over 60% in size
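Kinetic colorimetric format: TGR-catalysed, NADPH-driven DTNB reduction monitored via TNB absorbance. Enzyme dispensed at 20 nM; compound exposure 15 min at room temperature before reaction start.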
Pf growth 96h – Primary qHTS for delayed death inhibitors of the malarial parasite plastid, 96 hour incubation; P. falciparum luciferase reporter growth, 96 h; hit rate 6.9% among 320,000; Potency, µM (titrated, usually from 28.7 µM), most hits filed as inhibitors
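Two parasite generations (96 h, 37 C, 5% CO2) of compound exposure in infected erythrocytes (0.05% parasitemia, 2% hematocrit). Luciferase-reporter P. falciparum; decreased luminescence indicates inhibited growth, aimed at apicoplast-acting delayed death.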
Of the large screens only hits and unclear results are named; the others gave an inactive call. Unless noted, the call rests on the fitted dose curve; in most records, active means well fitted curve in the direction sought with a large enough effect; inconclusive means small, poorly fitted or top-dose-only effect, or another doubt; inactive means no such curve, though single readings can be large; an effect the other way counts as inactive or inconclusive.

COc1cccc(-c2nnc(SCC(=O)N(C(C)C)C(C)C)o2)c1	Shiga inhibitor 55.8, Sm TGR inh inconclusive
CCn1c2ccccc2c2cc(NC(=O)CNCc3ccccc3OC)ccc21	none
Cc1cc(C(=O)NCc2ccccc2F)cs1	CHX counter 16
Cc1ccc2c(c1)c1c3n2CCN(C(=O)Cn2c(-c4ccccc4)noc2=O)C3CCC1 (centres undefined)	Pf growth 48h 0.185µM, NS1 function inh inconclusive, Pf growth 96h 9.28µM
CCCC(CCC)C(=O)Nc1ccc2c(c1)N(C(=O)CCN1CCN(C)CC1)c1ccccc1CC2	Pf growth 48h inconclusive
CCCCOC(=O)c1ccc(NC(=O)/C(C#N)=C/c2ccc(C)o2)cc1	none (no result: Pf growth 48h, Shiga inhibitor, NS1 function inh, CHX counter, Pf growth 96h)
Cc1cc(C)cc(NC(=O)C(=O)NCC2CCCO2)c1 (centres undefined)	CHX counter 25 (no result: Sm TGR inh)
O=C(Nc1ccc(Oc2cccnc2)cc1)C1CCN(Cc2ccc(F)cc2)CC1	Pf growth 48h inconclusive
Cc1ccc(C2c3[nH]c4ccccc4c3CCN2C(=O)c2ccccc2Br)cc1 (centres undefined)	none (no result: Pf growth 48h, Shiga inhibitor, NS1 function inh, CHX counter, Pf growth 96h)
Cc1no[n+]([O-])c1COc1ccc(/C=N/n2nnnc2N)cc1	Pf growth 96h 12µM
COc1ccc(C2CC(c3ccccc3)Nc3nc(NS(C)(=O)=O)nn32)cc1 (centres undefined)	none
Cc1ccc(NC(=O)CCN2C(=O)C3C4CCC(C4)C3C2=O)cc1[N+](=O)[O-] (centres undefined)	none
CSc1ccc(/C=N/NC(=O)c2cccs2)cc1	Shiga inhibitor 66, CHX counter 52, Pf growth 96h inconclusive
c1cncc(-c2nn[nH]n2)c1	none
O=C1ON=C(c2ccccc2)/C1=C/c1ccco1	Sm TGR inh 20µM, Pf growth 96h inconclusive (no result: NS1 function inh)
O=C(NCc1ccccc1F)c1cc2ccccn2n1	none (no result: Pf growth 48h, Shiga inhibitor, NS1 function inh, CHX counter, Pf growth 96h)
Cc1ccc(S(=O)(=O)N(CC(O)CN2CCOCC2)c2cccc([N+](=O)[O-])c2)cc1 (centres undefined)	none
Cc1ccccc1OCC(=O)Nc1ccc(N2CCOCC2)cc1N1CCOCC1	Pf growth 48h 9.3µM, Pf growth 96h inconclusive (no result: Shiga inhibitor, NS1 function inh, CHX counter)
Cc1cccn2c(=O)c3cc(C(=O)NCC4CCCO4)c(=N)n(CCc4ccccc4)c3nc12 (centres undefined)	Pf growth 48h 4.7µM, Pf growth 96h inconclusive
CCN(CC(=O)NC(c1ccccc1)c1ccccc1)Cc1nc2ccccc2c(=O)[nH]1	Pf growth 48h 11.7µM, Pf growth 96h 7.38µM
CCOC(=O)c1sc(-c2ccccn2)nc1C	Shiga inhibitor 112, CHX counter 45 (no result: NS1 function inh)
CC(O)(CS(=O)(=O)Cc1ccccc1)c1ccc(Cl)cc1 (centres undefined)	Pf growth 96h inconclusive
C/C(=N\NC(=O)c1c(C)nc2ccccn12)c1ccco1	Shiga inhibitor 42, CHX counter 32 (no result: NS1 function inh)
COc1ccc(S(=O)(=O)NCC(=O)Nc2ccc3c(c2)OCCO3)cc1OC	Pf growth 48h inconclusive
O=C(CS(=O)(=O)Cc1ccccc1)N1CCc2ccccc21	CHX counter 33
COc1cc(NC(=O)c2cccs2)cc(OC)c1	Shiga inhibitor active, CHX counter 15, Pf growth 96h 10µM
CCc1ccc2oc(C(=O)NCc3ccccc3)cc(=O)c2c1	none (no result: Pf growth 48h, Shiga inhibitor, NS1 function inh, CHX counter, Pf growth 96h)
Cc1ccc(CN2c3ccccc3-c3nc(SCC(=O)Nc4c(C)cc(C)cc4C)ncc3S2(=O)=O)cc1	none (no result: Pf growth 48h, Shiga inhibitor, NS1 function inh, CHX counter, Pf growth 96h)
Cc1ccc(NC(=O)CCS(=O)(=O)c2ccc3c(c2)NC(=O)C(C)S3)nc1 (centres undefined)	Pf growth 96h inconclusive
CC(=O)c1ccc(NC(=O)Cn2c(=O)cc(C)c3c(C)nn(-c4cccc(F)c4)c32)cc1	none (no result: Pf growth 48h, Shiga inhibitor, NS1 function inh, CHX counter, Pf growth 96h)
CCCn1c(SCC(=O)Nc2nc(C)c(C(=O)OC)s2)nnc1C(C)C	Pf growth 48h inconclusive
Cc1sc(NC(=O)C2CCCCC2C(=O)O)c(C(N)=O)c1-c1ccc(C(C)(C)C)cc1 (centres undefined)	none
Cc1nc2nc(-c3ccc(Cl)cc3)cn2nc1C	Shiga inhibitor 92.7, CHX counter 38.5 (no result: Pf growth 96h)
